# Results: publication PMC11006913
# Changes are numbered by the printed parent chain.
# Legend:
# Assay in all cases: PBM; 200 nM protein, PBS
# Details in all cases: dsDNA, one strand shown
# SIX6 [1] = biological target: T1, SIX6 (Homo sapiens, UniProt O95475 114-200, L167I)
# T1 sequence: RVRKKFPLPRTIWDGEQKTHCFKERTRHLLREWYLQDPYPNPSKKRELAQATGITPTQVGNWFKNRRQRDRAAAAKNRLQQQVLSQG
# SIX6 [2] = biological target: T2, SIX6 (Homo sapiens, UniProt O95475 114-200, L143V)
# T2 sequence: T1 sequence with L30V, I54L
# SIX6 [3] = biological target: T3, SIX6 (Homo sapiens, UniProt O95475 114-200, H141N)
# T3 sequence: T1 sequence with H28N, I54L
# SIX6 [4] = biological target: T4, SIX6 (Homo sapiens, UniProt O95475 114-200, T165P)
# T4 sequence: T1 sequence with T52P, I54L
# SIX6 [5] = biological target: T5, SIX6 (Homo sapiens, UniProt O95475 114-200, L167M)
# T5 sequence: T1 sequence with I54M
# SIX6 [6] = biological target: T6, SIX6 (Homo sapiens, UniProt O95475 114-200, L143M)
# T6 sequence: T1 sequence with L30M, I54L
# SIX6 [7] = biological target: T7, SIX6 (Homo sapiens, UniProt O95475 114-200, L143I)
# T7 sequence: T1 sequence with L30I, I54L
# SIX6 [8] = biological target: T8, SIX6 (Homo sapiens, UniProt O95475 114-200, T165G)
# T8 sequence: T1 sequence with T52G, I54L
# HOXA2 [9] = biological target: HOXA2 (Homo sapiens, UniProt O43364 129-215, R185T)
# Sequence of HOXA2 (Homo sapiens, UniProt O43364 129-215, R185T) (O43364 129-215 R185T): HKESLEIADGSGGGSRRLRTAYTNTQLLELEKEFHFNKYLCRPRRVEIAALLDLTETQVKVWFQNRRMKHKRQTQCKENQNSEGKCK
# SIX6 [10] = biological target: T9, SIX6 (Homo sapiens, UniProt O95475 114-200, T139Q)
# T9 sequence: T1 sequence with T26Q, I54L
# SIX6 [11] = biological target: T10, SIX6 (Homo sapiens, UniProt O95475 114-200, T165A)
# T10 sequence: T1 sequence with T52A, I54L
# HOXA2 [12] = biological target: HOXA2 (Homo sapiens, UniProt O43364 129-215, R185K)
# Sequence of HOXA2 (Homo sapiens, UniProt O43364 129-215, R185K) (O43364 129-215 R185K): as the sequence (O43364 129-215 R185T) above, with T57K counted along it
# SIX6 [13] = biological target: T11, SIX6 (Homo sapiens, UniProt O95475 114-200, L167V)
# T11 sequence: T1 sequence with I54V
# SIX6 [14] = biological target: T12, SIX6 (Homo sapiens, UniProt O95475 114-200)
# T12 sequence: T1 sequence with I54L
# SIX6 [15] = biological target: T13, SIX6 (Homo sapiens, UniProt O95475 114-200, T165I)
# T13 sequence: T1 sequence with T52I, I54L
# HOXA2 [16] = biological target: HOXA2 (Homo sapiens, UniProt O43364 129-215, Y150S)
# Sequence of HOXA2 (Homo sapiens, UniProt O43364 129-215, Y150S) (O43364 129-215 Y150S): as the sequence (O43364 129-215 R185T) above, with Y22S, T57R counted along it
# HOXA2 [17] = biological target: HOXA2 (Homo sapiens, UniProt O43364 129-215)
# Sequence of HOXA2 (Homo sapiens, UniProt O43364 129-215) (O43364 129-215): as the sequence (O43364 129-215 R185T) above, with T57R counted along it
Sequence,binding signal (SIX6 [1]),binding signal (SIX6 [2]),binding signal (SIX6 [3]),binding signal (SIX6 [4]),binding signal (SIX6 [5]),binding signal (SIX6 [6]),binding signal (SIX6 [7]),binding signal (SIX6 [8]),binding signal (HOXA2 [9]),binding signal (SIX6 [10]),binding signal (SIX6 [11]),binding signal (HOXA2 [12]),binding signal (SIX6 [13]),binding signal (SIX6 [14]),binding signal (SIX6 [15]),binding signal (HOXA2 [16]),binding signal (HOXA2 [17])
AGCCGGCT,"9.39 upbm affinity estimate (log intensity, higher = more binding, comparable within an allelic series)","9.1 upbm affinity estimate (log intensity, higher = more binding, comparable within an allelic series)","9.34 upbm affinity estimate (log intensity, higher = more binding, comparable within an allelic series)","8.96 upbm affinity estimate (log intensity, higher = more binding, comparable within an allelic series)","9.33 upbm affinity estimate (log intensity, higher = more binding, comparable within an allelic series)","9.42 upbm affinity estimate (log intensity, higher = more binding, comparable within an allelic series)","9.2 upbm affinity estimate (log intensity, higher = more binding, comparable within an allelic series)","9.33 upbm affinity estimate (log intensity, higher = more binding, comparable within an allelic series)","7.56 upbm affinity estimate (log intensity, higher = more binding, comparable within an allelic series)","9.36 upbm affinity estimate (log intensity, higher = more binding, comparable within an allelic series)","9.35 upbm affinity estimate (log intensity, higher = more binding, comparable within an allelic series)","10.5 upbm affinity estimate (log intensity, higher = more binding, comparable within an allelic series)","9.33 upbm affinity estimate (log intensity, higher = more binding, comparable within an allelic series)","9.39 upbm affinity estimate (log intensity, higher = more binding, comparable within an allelic series)","9.26 upbm affinity estimate (log intensity, higher = more binding, comparable within an allelic series)","10.2 upbm affinity estimate (log intensity, higher = more binding, comparable within an allelic series)","7.61 upbm affinity estimate (log intensity, higher = more binding, comparable within an allelic series)"
CCCTCGGC,"9.06 upbm affinity estimate (log intensity, higher = more binding, comparable within an allelic series)","8.91 upbm affinity estimate (log intensity, higher = more binding, comparable within an allelic series)","9.09 upbm affinity estimate (log intensity, higher = more binding, comparable within an allelic series)","8.86 upbm affinity estimate (log intensity, higher = more binding, comparable within an allelic series)","9.04 upbm affinity estimate (log intensity, higher = more binding, comparable within an allelic series)","9.07 upbm affinity estimate (log intensity, higher = more binding, comparable within an allelic series)","8.97 upbm affinity estimate (log intensity, higher = more binding, comparable within an allelic series)","9.07 upbm affinity estimate (log intensity, higher = more binding, comparable within an allelic series)",–,"9.11 upbm affinity estimate (log intensity, higher = more binding, comparable within an allelic series)","8.99 upbm affinity estimate (log intensity, higher = more binding, comparable within an allelic series)",–,"8.92 upbm affinity estimate (log intensity, higher = more binding, comparable within an allelic series)","9.04 upbm affinity estimate (log intensity, higher = more binding, comparable within an allelic series)","9.03 upbm affinity estimate (log intensity, higher = more binding, comparable within an allelic series)",–,–
CGGCTTCC,"9 upbm affinity estimate (log intensity, higher = more binding, comparable within an allelic series)","8.76 upbm affinity estimate (log intensity, higher = more binding, comparable within an allelic series)","8.87 upbm affinity estimate (log intensity, higher = more binding, comparable within an allelic series)","8.79 upbm affinity estimate (log intensity, higher = more binding, comparable within an allelic series)","8.83 upbm affinity estimate (log intensity, higher = more binding, comparable within an allelic series)","9 upbm affinity estimate (log intensity, higher = more binding, comparable within an allelic series)","8.88 upbm affinity estimate (log intensity, higher = more binding, comparable within an allelic series)","9 upbm affinity estimate (log intensity, higher = more binding, comparable within an allelic series)",–,"9.03 upbm affinity estimate (log intensity, higher = more binding, comparable within an allelic series)","8.96 upbm affinity estimate (log intensity, higher = more binding, comparable within an allelic series)",–,"8.89 upbm affinity estimate (log intensity, higher = more binding, comparable within an allelic series)","8.96 upbm affinity estimate (log intensity, higher = more binding, comparable within an allelic series)","8.91 upbm affinity estimate (log intensity, higher = more binding, comparable within an allelic series)",–,–
CTCCGCCC,"8.91 upbm affinity estimate (log intensity, higher = more binding, comparable within an allelic series)","8.91 upbm affinity estimate (log intensity, higher = more binding, comparable within an allelic series)","8.92 upbm affinity estimate (log intensity, higher = more binding, comparable within an allelic series)","8.95 upbm affinity estimate (log intensity, higher = more binding, comparable within an allelic series)","8.94 upbm affinity estimate (log intensity, higher = more binding, comparable within an allelic series)","8.89 upbm affinity estimate (log intensity, higher = more binding, comparable within an allelic series)","8.86 upbm affinity estimate (log intensity, higher = more binding, comparable within an allelic series)","8.87 upbm affinity estimate (log intensity, higher = more binding, comparable within an allelic series)",–,"8.89 upbm affinity estimate (log intensity, higher = more binding, comparable within an allelic series)","8.96 upbm affinity estimate (log intensity, higher = more binding, comparable within an allelic series)",–,"8.86 upbm affinity estimate (log intensity, higher = more binding, comparable within an allelic series)","8.89 upbm affinity estimate (log intensity, higher = more binding, comparable within an allelic series)","8.95 upbm affinity estimate (log intensity, higher = more binding, comparable within an allelic series)",–,–
ACGCCGGG,"9.17 upbm affinity estimate (log intensity, higher = more binding, comparable within an allelic series)","8.97 upbm affinity estimate (log intensity, higher = more binding, comparable within an allelic series)","9.1 upbm affinity estimate (log intensity, higher = more binding, comparable within an allelic series)","8.92 upbm affinity estimate (log intensity, higher = more binding, comparable within an allelic series)","9.17 upbm affinity estimate (log intensity, higher = more binding, comparable within an allelic series)","9.18 upbm affinity estimate (log intensity, higher = more binding, comparable within an allelic series)","9.05 upbm affinity estimate (log intensity, higher = more binding, comparable within an allelic series)","9.16 upbm affinity estimate (log intensity, higher = more binding, comparable within an allelic series)",–,"9.21 upbm affinity estimate (log intensity, higher = more binding, comparable within an allelic series)","9.2 upbm affinity estimate (log intensity, higher = more binding, comparable within an allelic series)",–,"9 upbm affinity estimate (log intensity, higher = more binding, comparable within an allelic series)","9.15 upbm affinity estimate (log intensity, higher = more binding, comparable within an allelic series)","9.16 upbm affinity estimate (log intensity, higher = more binding, comparable within an allelic series)",–,–
